CD40 NFkB inh: inhibitors of CD40-induced NF-kB signaling, primary screen, BL2 cells, luciferase reporter, single point; AID 1053188, 2014; inhibition, % at 10 µM; 0.94% of 83,000 active; CD40L-induced, 4 h;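 active = mean inhibition of at least 50% with a set share of replicates also reaching that level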;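 also: 0% = neutral control wells and 100% = IKK inhibitor VII at 50 µM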
* hit, by the source's call; ! = not active in a repeat; [ ] = another dose, or the depositor's remark. The entries come from a sample that favours hits as a whole.

O=C(CN1CCCCCC1)N1c2ccccc2C=Cc2ccccc21 was read as CD40 NFkB inh 25.
COc1ccc(C#Cc2ccc3c(c2)[C@@H]2[C@@H](CCN2S(=O)(=O)c2ccccc2C)[C@H](CO)N3C)cc1 was read as CD40 NFkB inh -7[25 µM].
For CC(=O)Nc1ccccc1OCC(=O)c1ccc2c(c1)OCO2 the results were CD40 NFkB inh -56.
For O=C(C1CC1)N1C[C@@H]2N[C@H](C1)C2c1ccc(-c2ccccc2F)cc1 (stereo partly specified) the results were CD40 NFkB inh 83*!.
`COc1ccc(-c2ccc3c(c2)[C@@H]2[C@@H](CCN2C(=O)C2CC2)[C@H](CO)N3C)cc1` gave CD40 NFkB inh 40.
Screening O=S(=O)(c1ccccc1F)N1CC[C@H]2[C@H](CO)Nc3ccc(-c4ccccc4)cc3[C@H]21 returned CD40 NFkB inh 0.
COCC(=O)N1CC2(CCN(Cc3cccnc3)CC2)c2c(n(C)c3cc(OC)ccc23)[C@H]1CO was read as CD40 NFkB inh -9[25 µM].
CC(=O)Oc1ccccc1C(=O)C=Cc1cccc([N+](=O)[O-])c1 was read as CD40 NFkB inh 89*.
C[C@H](CO)N1C[C@H](C)[C@@H](CN(C)S(=O)(=O)c2ccccc2)OCc2ccccc2-c2ccccc2C1=O was read as CD40 NFkB inh 10.
Screening c1ccc(OCCSc2nnnn2-c2ccccc2)cc1 returned CD40 NFkB inh -20.
`O=C(Cc1ccncc1)Nc1ccc2c(c1)[C@@H]1C[C@@H](CC(=O)N3CCc4ccccc4C3)O[C@H](CO)[C@@H]1O2` gave CD40 NFkB inh 4[25 µM].
`Cc1cccc(-c2ccc([C@H]3[C@H]4CN(CCC(F)(F)F)CCCCN4[C@H]3CO)cc2)c1` gave CD40 NFkB inh -13[25 µM].
Screening CC(C)NC(=O)N1CC(=O)N2[C@H](CO)[C@@H](c3ccc(/C=C/c4ccccc4)cc3)[C@H]2C1 returned CD40 NFkB inh 53*[25 µM].
Screening COc1ccc(-c2ccc3c(c2)[C@@H]2[C@@H](CCN2C(=O)C2CC2)[C@@H](CO)N3C)cc1 returned CD40 NFkB inh -18.
N#Cc1cccc(-c2ccc(C3[C@@H]4CN(C(=O)C5CC5)C[C@H]3N4)cc2)c1 (stereo partly specified) was read as CD40 NFkB inh 76*!.
Screening Cc1cccc(-n2ncc3c(N4CCOCC4)ncnc32)c1 returned CD40 NFkB inh 78*.
Screening CN1CCN(C(=O)C[C@@H]2CC[C@H]3[C@@H](COC[C@@H](O)CN3C(=O)Nc3ccc4c(c3)OCO4)O2)CC1 returned CD40 NFkB inh active[25 µM].
`C[C@@H]1CN([C@@H](C)CO)C(=O)c2c(c3ccccc3n2C)-c2ccccc2CO[C@@H]1CN(C)Cc1ccc(O)cc1` gave CD40 NFkB inh -6.
C[C@H]1CN([C@@H](C)CO)C(=O)c2ccccc2-c2ccccc2CO[C@H]1CN(C)Cc1ccc(C(=O)O)cc1 was read as CD40 NFkB inh -3.
O=C(Nc1ccccc1)N1CC(=O)N2[C@H](CO)[C@@H](c3ccc(C#CC4CCCC4)cc3)[C@@H]2C1 was read as CD40 NFkB inh 10.
Screening CCC(=O)N1[C@@H](CO)[C@@H](c2ccc(-c3ccc(F)cc3)cc2)[C@@H]1CNC(C)=O returned CD40 NFkB inh -14.
For Cc1nc(Nc2nc3ccccc3o2)nc(C)c1C(=O)Nc1ccc(F)cc1 the results were CD40 NFkB inh -6.
Screening CC(C)NC(=O)N(C)C[C@@H]1OCCCC[C@@H](C)Oc2ccc(NC(=O)NC3CCCCC3)cc2C(=O)N([C@H](C)CO)C[C@@H]1C returned CD40 NFkB inh -2.
For C[C@@H]1CN([C@H](C)CO)S(=O)(=O)c2ccc(C#CC3(O)CCCC3)cc2O[C@@H]1CN(C)C(=O)Nc1cccc(F)c1 the results were CD40 NFkB inh -8[25 µM].
CCCn1c(C)cc(C(=O)Cn2nnc3ccccc3c2=O)c1C was read as CD40 NFkB inh 24.
Screening Cc1noc(C)c1S(=O)(=O)Nc1ccc2c(c1)CC(=O)N([C@@H](C)CO)C[C@@H](C)[C@@H](CN(C)Cc1ccc(Cl)c(Cl)c1)O2 returned CD40 NFkB inh 15.
Screening COc1ccc(OC(=O)N(C)C[C@H]2OCc3ccccc3-c3ccccc3C(=O)N([C@@H](C)CO)C[C@H]2C)cc1 returned CD40 NFkB inh -2.
Screening c1ccc(C(O[C@@H]2CCCN(CCc3ccc4c(c3)OCO4)C2)c2ccccc2)cc1 returned CD40 NFkB inh -8[25 µM].
For C[C@H](CO)N1C[C@H](C)[C@@H](CN(C)C(=O)Nc2cccc(Cl)c2Cl)OCc2ccccc2-c2c(n(C)c3ccccc23)C1=O the results were CD40 NFkB inh 34[25 µM].
Screening C[C@H]1CN(C)C(=O)c2cccnc2O[C@@H]1CN(C)S(C)(=O)=O returned CD40 NFkB inh 10.
`CC(=NNC(=S)Nc1ccc(C)cc1)c1ccccn1` gave CD40 NFkB inh 77*.
Screening CCS(=O)(=O)N(C)C1c2cc(C#N)ccc2OC(C)(C)C1O (stereo unspecified) returned CD40 NFkB inh 1[25 µM].
For O=C(N[C@H]1CC[C@H](CCNC(=O)C2CCOCC2)O[C@@H]1CO)c1ccncc1 the results were CD40 NFkB inh -4.
Screening CC(=O)Nc1ccc2c(c1)CC(=O)N(C)C[C@@H](C)[C@H](CN(C)C)O2 returned CD40 NFkB inh -1.
`Cc1nnc(C)c2c(C)n(/N=C/c3cc(Br)ccc3O)c(C)c12` gave CD40 NFkB inh -1.
Cc1sc2ncnc(SCC#N)c2c1C was read as CD40 NFkB inh 6.
For O=S(=O)(Nc1cccc2cccnc12)c1ccc(S(=O)(=O)N2CCCC2)cc1 the results were CD40 NFkB inh 76*.
`CC1CCC(NC(=O)COC(=O)CSc2ccc(C(N)=O)cc2[N+](=O)[O-])CC1` (stereo unspecified) gave CD40 NFkB inh 6.
Screening CCCNC(=O)N1C[C@H]2[C@@H](c3ccccc31)[C@H](CO)N2C(=O)C1CCOCC1 returned CD40 NFkB inh 4[25 µM].
For O=C(Nc1cc(F)ccc1F)N[C@@H]1CC[C@@H](CCn2cc(C3CCCC3)nn2)O[C@H]1CO the results were CD40 NFkB inh 3.
For O=C1c2ccccc2-c2c1cccc2C(=O)N1CCOCC1 the results were CD40 NFkB inh 11.
CCS(=O)(=O)N1[C@H](CO)[C@H](c2ccc(C#Cc3ccccc3F)cc2)[C@@H]1C#N was read as CD40 NFkB inh -4[25 µM].
For NCC[C@H]1CC[C@H](NS(=O)(=O)c2ccc(Cl)cc2)[C@H](CO)O1 the results were CD40 NFkB inh -2[25 µM].
O=C(Nc1ccc(F)cc1)N1C[C@H]2[C@@H](c3ccccc31)[C@H](CO)N2C(=O)Cc1ccccc1 was read as CD40 NFkB inh 0[25 µM].
`CN1c2ccc(Br)cc2[C@H]2[C@H](CCN2C(=O)C2CCC2)[C@@H]1CO` gave CD40 NFkB inh 1[25 µM].
